Consider 15 compounds from PubChem BioAssay (Tox21).

Activity calls are given as the source filed them. Unless noted, calls come from the whole dose curve; as a rule, active = well fitted curve in the direction sought with a large enough effect in the repeat runs; inconclusive = weak or mixed curves; inactive = no such curve, though single readings can be large; an effect the other way counts as inactive or inconclusive.

The nature of assay [1]: qHTS assay to test for compound auto fluorescence at 535 nm (green) in HEK293 cells (AID 720680). Background: qHTS replaces the single test concentration by a dilution series.
A short description of assay [2]: qHTS assay to test for compound auto fluorescence at 460 nm (blue) in HEK293 cell free culture (AID 720681). The method, boiled down:
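Compounds were added to cell-free DMEM with 10% FBS and fluorescence read directly. The blue channel used 405 nm excitation and 460 nm emission, with triamterene as the reference fluorophore.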

A short description of assay [3]: qHTS assay to test for compound auto fluorescence at 535 nm (green) in HEK293 cell free culture (AID 720682). The method, boiled down: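 Green-label autofluorescence (485 nm excitation, 535 nm emission) measured on compound added to cell-free culture medium (DMEM, 10% FBS). Output is expressed relative to fluorescein.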
The nature of assay [4]: qHTS assay to test for compound auto fluorescence at 590 nm (red) in HEK293 cell free culture (AID 720683). A digest of the protocol: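 Cell-free wells of DMEM with 10% FBS received compound, and intrinsic fluorescence was read at excitation/emission 540/590 nm. Values expressed as equivalence to Rose Bengal sodium.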
Assay [5] is described as follows: qHTS assay to test for compound auto fluorescence at 590 nm (red) in HepG2 cell free culture (AID 720684). A digest of the protocol: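 Compound was pinned into wells holding MEM with 10% FBS and no cells, and red fluorescence was read at Ex/Em 540/590 nm. Signal is expressed as auto fluorescence equivalency relative to Rose Bengal sodium.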
Assay [6] in a line: qHTS assay to test for compound auto fluorescence at 460 nm (blue) in HepG2 cell free culture (AID 720685). The method, boiled down: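 Compound (23 nL) or DMSO pinned into cell-free MEM with 10% FBS; blue fluorescence read at 405/460 nm excitation/emission, expressed as auto-fluorescence equivalency to triamterene.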
Assay [7] can be described thus: qHTS assay to test for compound auto fluorescence at 535 nm (green) in HepG2 cell free culture (AID 720686).
The nature of assay [8]: qHTS assay to test for compound auto fluorescence at 460 nm (blue) in HepG2 cells (AID 720687). A digest of the protocol: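 HepG2 cells in MEM with 10% FBS, attached overnight at 37 C, were exposed to compound or DMSO for 1 hr at 37 C, 5% CO2. Blue fluorescence was read at 405/460 nm, with triamterene as reference fluorophore.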
Assay [9] can be described thus: qHTS assay to identify small molecule antagonists of the glucocorticoid receptor (GR) signaling pathway - cell viability counter screen (AID 720693). Note: nearly all actives have a fitted effect of over 55% in size.
Assay [10] is described as follows: qHTS assay for identifying genotoxic compounds that show differential cytotoxicity against isogenic chicken DT40 cell lines with known DNA damage response pathways - wild type cell line (AID 743012). Note: nearly all actives have a fitted effect of over 60% in size. Note: potency is the fitted concentration of half-maximal effect. A digest of the protocol:
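Quantitative HTS on parental DT40 cells: 40 h compound treatment at 37 C/5% CO2, with viability then determined by CellTiter-Glo luminescence. Values serve as the DNA repair-proficient reference for differential cytotoxicity.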

Assay [11] is described as follows: qHTS assay for identifying genotoxic compounds that show differential cytotoxicity against isogenic chicken DT40 cell lines with known DNA damage response pathways - Rev3 mutant cell line (AID 743014). Note: nearly all actives have a fitted effect of over 55% in size. Note: potency is the fitted concentration of half-maximal effect.
The nature of assay [12]: qHTS assay for identifying genotoxic compounds that show differential cytotoxicity against isogenic chicken DT40 cell lines with known DNA damage response pathways - Rad54/Ku70 mutant cell line (AID 743015). Note: nearly all actives have a fitted effect of over 60% in size. Note: potency is the fitted concentration of half-maximal effect.
Assay [13] in a line: qHTS assay to identify small molecule antagonists of the androgen receptor (AR) signaling pathway - cell viability counter screen (AID 743033; note: nearly all actives have a fitted effect of over 45% in size).
Assay [14] in a line: qHTS assay to identify small molecule antagonists of the androgen receptor (AR) signaling pathway using the MDA cell line - cell viability counter screen (AID 743041; note: nearly all actives have a fitted effect of over 45% in size). The method, boiled down:
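MDA-kb2 AR-luc cells (MMTV-luciferase, AR/GR responsive) treated with compounds plus R1881 agonist for 16 h at 37C. CellTiter-Fluor added at 15.5 h; fluorescence read after 30 min in the same wells.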

Assay [15] addresses Glucocorticoid receptor (Homo sapiens) (UniProt P04150). As to the kind of experiment: qHTS assay to identify small molecule agonists of the glucocorticoid receptor (GR) signaling pathway (AID 720691; active = well fitted activation curve with a large enough effect in the signal ratio in the repeat runs, not every such curve was filed as active; inconclusive = weak or mixed curves, or effect the other way; inactive = no such curve, though single readings can be large or run the other way; the % refers to the signal ratio; note: potency is the fitted concentration of half-maximal effect). A digest of the protocol:
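Beta-lactamase reporter activity, read as fluorescence intensity, was measured in GR-bla HeLa cells exposed to compounds for 18 h at 37 C and then loaded with LiveBLAzer B/G FRET substrate for 2 h at room temperature.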

Assay [16] has as its target Androgen receptor (Homo sapiens) (UniProt P10275). As to the kind of experiment: qHTS assay to identify small molecule antagonists of the androgen receptor (AR) signaling pathway (AID 743035; active = well fitted inhibition curve with a large enough effect in the signal ratio in the repeat runs, not every such curve was filed as active; inconclusive = weak or mixed curves, or effect the other way; inactive = no such curve, though single readings can be large or run the other way; the % refers to the signal ratio). The method, boiled down: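 Cell line: GeneBLAzer AR-UAS-bla GripTite (HEK293). Stimulus: R1881 added after compound. Exposure: 16 h, 37C, 5% CO2. Readout: LiveBLAzer B/G FRET fluorescence after 2 h at room temperature.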

Assay [17] has the same target. As to the kind of experiment: qHTS assay to identify small molecule agonists of the androgen receptor (AR) signaling pathway (AID 743036; active = well fitted activation curve with a large enough effect in the signal ratio in the repeat runs, with a control signal flat, not every such curve was filed as active; inconclusive = weak or mixed curves, or effect the other way; inactive = no such curve, though single readings can be large or run the other way; the % refers to the signal ratio). A digest of the protocol:
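AR-UAS-bla HEK293 cells, plated 4 h before dosing, were treated with compound for 16 h at 37C. beta-Lactamase reporter read after 2 h with LiveBLAzer B/G FRET substrate at room temperature.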

Assay [18] has the same target. As to the kind of experiment: qHTS assay to identify small molecule agonists of the androgen receptor (AR) signaling pathway using the MDA cell line (AID 743040; note: nearly all actives have a fitted effect of over 20% in size). A digest of the protocol: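 MDA-kb2 breast carcinoma cells carrying MMTV-luciferase (responsive to AR and GR), plated 5 h then treated 16 h with compounds at 37C, 0% CO2. Read-out was ONE-Glo luminescence after 30 min at room temperature.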

For assay [19] the target is unchanged. As to the kind of experiment: qHTS assay to identify small molecule antagonists of the androgen receptor (AR) signaling pathway using the MDA cell line (AID 743042; note: nearly all actives have a fitted effect of over 55% in size). A digest of the protocol: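 MDA-kb2 breast carcinoma cells carrying MMTV-luciferase (AR/GR responsive) were co-treated with compounds and the agonist R1881 for 16 h at 37C. Inhibition read as ONE-Glo luminescence; CellTiter-Fluor fluorescence measured in parallel for cytotoxicity.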

Chain of Glucocorticoid receptor (Homo sapiens) (P04150 whole entry, looked up): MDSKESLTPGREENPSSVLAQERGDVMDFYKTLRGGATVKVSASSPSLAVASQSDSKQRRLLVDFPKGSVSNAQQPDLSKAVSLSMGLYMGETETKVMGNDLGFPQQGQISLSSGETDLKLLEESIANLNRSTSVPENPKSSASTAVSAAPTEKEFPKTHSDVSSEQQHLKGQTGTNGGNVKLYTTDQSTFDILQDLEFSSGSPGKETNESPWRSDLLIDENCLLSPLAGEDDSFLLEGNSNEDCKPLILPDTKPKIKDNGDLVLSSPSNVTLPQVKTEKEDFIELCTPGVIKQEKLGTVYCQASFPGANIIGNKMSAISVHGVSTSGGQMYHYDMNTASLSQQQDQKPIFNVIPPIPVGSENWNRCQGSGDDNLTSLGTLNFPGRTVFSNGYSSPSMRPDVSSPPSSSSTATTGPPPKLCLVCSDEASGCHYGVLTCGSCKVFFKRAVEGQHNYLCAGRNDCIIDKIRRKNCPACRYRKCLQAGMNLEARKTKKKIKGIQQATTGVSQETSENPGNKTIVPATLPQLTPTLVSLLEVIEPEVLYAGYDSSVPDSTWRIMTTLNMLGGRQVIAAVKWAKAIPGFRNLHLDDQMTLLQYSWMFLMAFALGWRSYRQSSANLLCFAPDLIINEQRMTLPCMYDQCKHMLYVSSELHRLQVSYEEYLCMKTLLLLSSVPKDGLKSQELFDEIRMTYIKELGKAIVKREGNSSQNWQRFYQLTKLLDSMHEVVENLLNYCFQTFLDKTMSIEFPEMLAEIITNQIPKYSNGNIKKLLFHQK
Chain of Androgen receptor (Homo sapiens) (P10275 whole entry, looked up): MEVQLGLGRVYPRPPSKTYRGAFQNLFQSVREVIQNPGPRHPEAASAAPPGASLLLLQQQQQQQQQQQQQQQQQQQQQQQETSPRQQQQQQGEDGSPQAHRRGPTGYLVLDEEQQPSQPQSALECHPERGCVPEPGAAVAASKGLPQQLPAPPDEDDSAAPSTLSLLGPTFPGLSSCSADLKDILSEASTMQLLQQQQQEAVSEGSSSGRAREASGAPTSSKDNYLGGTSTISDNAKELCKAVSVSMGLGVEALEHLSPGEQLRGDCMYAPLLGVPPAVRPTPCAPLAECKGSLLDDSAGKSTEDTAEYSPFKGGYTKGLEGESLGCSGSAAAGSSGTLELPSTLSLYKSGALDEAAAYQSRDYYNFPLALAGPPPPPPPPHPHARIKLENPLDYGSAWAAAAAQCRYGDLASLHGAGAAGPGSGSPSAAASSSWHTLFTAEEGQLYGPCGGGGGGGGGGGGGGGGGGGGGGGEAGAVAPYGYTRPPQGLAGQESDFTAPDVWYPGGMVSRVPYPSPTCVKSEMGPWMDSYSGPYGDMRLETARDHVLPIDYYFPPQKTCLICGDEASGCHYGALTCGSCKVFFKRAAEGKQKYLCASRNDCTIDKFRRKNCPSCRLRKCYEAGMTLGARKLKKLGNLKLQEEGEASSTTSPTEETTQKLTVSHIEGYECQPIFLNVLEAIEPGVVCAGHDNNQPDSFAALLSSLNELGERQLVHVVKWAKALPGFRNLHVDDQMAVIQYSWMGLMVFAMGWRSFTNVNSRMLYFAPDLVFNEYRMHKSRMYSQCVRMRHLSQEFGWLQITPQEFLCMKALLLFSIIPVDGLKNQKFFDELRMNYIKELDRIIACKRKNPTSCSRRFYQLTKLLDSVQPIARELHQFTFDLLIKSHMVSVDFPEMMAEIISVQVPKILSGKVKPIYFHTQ

For `N#CCc1ccccc1[N+](=O)[O-]`, the result in [1], in assay [3], in assay [4], in [5], in assay [7] and in [9] was inactive. In addition, the compound was classed as inactive in assay [13]. In addition, the Potency entry in assay [2], in assay [6], in [8], in assay [10], in [11] and in assay [12] was “inactive” each time. Also, the Potency result in [14] is “inactive”.

Consider `CC(C)CCCC(C)CCCC(C)CCCCC(C)CCCC(C)CCCC(C)C` (stereo not given), for which the call in assay [1], in [3], in assay [4], in [5], in assay [7] and in [13] was inactive. The Potency entry in assay [2], in assay [6], in assay [8], in assay [15], in assay [10] and in [11] was “inactive” throughout. The Potency entry in [12] and in assay [14] was “inactive” each time.

In the case of `Cc1ccccc1C(=O)O`, the compound was classed as inactive in assay [1], in assay [3], in assay [4], in [5], in assay [7] and in [9]. Besides, the outcome in [13] was inactive. Further, the Potency entry in assay [2], in assay [6], in assay [8], in assay [10], in assay [11] and in assay [12] was “inactive” throughout. Further, in assay [14], the Potency entry was “inactive”.

For `CCn1cc(C(=O)O)c(=O)c2cc(F)c(N3CCN(C)CC3)cc21`, the result in assay [1], in assay [3], in assay [4], in assay [5], in [7] and in [13] was inactive. The Potency result in assay [2], in [6], in assay [8], in assay [15] and in assay [14] was “inactive” in each case.

Take `CCN1CCCC1CNC(=O)c1cc(S(N)(=O)=O)ccc1OC` (stereo not given): the compound was classed as inactive in assay [1], in assay [3], in assay [4], in [5], in assay [7] and in assay [9]. Also, the outcome in assay [13], in assay [17] and in assay [19] was inactive. For the same compound, the Potency result in [2], in assay [6], in assay [8], in assay [15], in [10] and in assay [12] was “inactive” throughout. Also, the Potency result in [16], in assay [18] and in assay [14] was “inactive” throughout.

With `CO`, the call in [1], in assay [3], in assay [4], in [5], in assay [7] and in [9] was inactive. Further, the outcome in [13] was inactive. Moreover, the Potency result in assay [2], in assay [6], in [8], in [10], in [11] and in [12] was “inactive” each time. Moreover, the Potency entry in assay [14] is “inactive”.

On to `CCCCCCC(=O)OCC`, for which the outcome in [1], in assay [3], in [4], in assay [5], in [7] and in assay [9] was inactive. Besides, the compound was called inactive in [13]. Moreover, the Potency entry in [2], in assay [6], in assay [8], in assay [10], in assay [11] and in assay [12] was “inactive” in each case. In addition, the Potency entry in assay [14] was “inactive”.

Take `C=CCOCC(O)CS(=O)(=O)O` (stereo not given): the call in [1], in [3], in [4], in [5], in assay [7] and in assay [9] was inactive. Besides, in assay [13], the result was inactive. Also, the Potency result in assay [2], in assay [6], in assay [8], in [10], in [11] and in assay [12] was “inactive” throughout. Also, the Potency entry in assay [14] is “inactive”.

As to `CCCCCCCCCCCCCCCCCCOCC(O)CO` (stereo not given), the call in assay [1], in [3], in assay [4], in assay [5], in [7] and in assay [13] was inactive. Besides, the Potency result in assay [2], in assay [6], in assay [8], in [10], in assay [11] and in [12] was “inactive” throughout. For the same compound, in assay [14], the Potency result was “inactive”. Besides, the Potency in assay [15] was 0.952 µM [inconclusive] (active).

With `NC(=O)Nc1nc2ccccc2[nH]1`, the result in assay [1], in assay [3], in assay [4], in assay [5], in [7] and in assay [9] was inactive. The call in assay [13] was inactive. Besides, the Potency result in [2], in assay [6], in assay [8], in assay [10], in [11] and in assay [12] was “inactive” in each case. For the same compound, the Potency entry in [14] is “inactive”.

On to `C1C2OC2C2C1C1CC2C2OC12` (stereo not given), for which the result in assay [1], in assay [3], in [4], in [5], in assay [7] and in assay [13] was inactive. Besides, the Potency entry in assay [2], in assay [6], in assay [8], in [15], in assay [10] and in [11] was “inactive” each time. The Potency result in assay [14] was “inactive”.

Consider `C=C(C)[C@@H]1CCC2=CC(=O)C[C@@H](C)[C@]2(C)C1`, for which the result in assay [1], in assay [3], in assay [4], in [5], in assay [7] and in [9] was inactive. In assay [13], the compound was classed as inactive. The Potency entry in [2], in assay [6], in assay [8], in [10], in assay [11] and in [12] was “inactive” in each case. Further, the Potency entry in assay [14] was “inactive”.

With `CCO[Si](CCCN=C=O)(OCC)OCC`, the compound was called inactive in [1], in assay [3], in assay [4], in assay [5], in assay [7] and in assay [9]. In addition, the result in [13] was inactive. In addition, the Potency result in assay [2], in assay [6], in [8], in assay [10], in assay [11] and in assay [12] was “inactive” in each case. In assay [14], the Potency entry was “inactive”.

With `COC(=O)CCCCCCCCC(=O)OC`, the compound was classed as inactive in [1], in assay [3], in assay [4], in assay [5], in assay [7] and in assay [9]. Further, the call in [13] was inactive. Further, the Potency entry in assay [2], in assay [6], in assay [8], in [10], in assay [11] and in assay [12] was “inactive” in each case. Moreover, the Potency entry in [14] is “inactive”.

As for `Cc1c(C)n(CCN(C)C)c2ccc(C(=O)OCCN(C)C)cc12`, the compound was called inactive in assay [1], in assay [3], in assay [4], in assay [5], in assay [7] and in [9]. Further, the outcome in [13] was inactive. Moreover, the Potency result in assay [2], in [6], in assay [8] and in assay [14] was “inactive” in each case. For the same compound, the Potency in assay [10] is 11.9 µM (active); in [11], 7.5 µM (active); in assay [12], 13.3 µM (active).
